Only some compounds are listed: those with a hit (about 1.5% of all), similar ones and a draw of the others.
Efflux pump inh: inhibitors of Candida antifungal efflux pumps expressed in yeast | S. cerevisiae Candida pump triplex, Nile Red efflux | inhibition, % at 10 µM | hit rate 0.44% among 330,000 | AID 485275;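 active = plate passing quality check with inhibition over a set limit, or well fluorescence over plate mean plus 4 SD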;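 also: Nile Red retained in pooled yeast measured as flow cytometry median fluorescence; 0% = buffer negative control and 100% = Enniatin B positive control; higher means more Nile Red kept so more efflux inhibition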
PolyA inh: inhibitors of polyadenylation in S. cerevisiae; S. cerevisiae SKY197-pL101 polyadenylation reporter, beta-gal luminescence; efflux-impaired pdr1/pdr3 knockout yeast; score 100 = 6 SD above DMSO; activity score, % at 12 µM; hit rate 0.02% among 300,000;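 active = lowest replicate activity score at least 50, where 100 means six control SD above control mean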;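 also: yeast exposed to compound for 9 h at 30 °C; higher score means more reporter readthrough which indicates perturbed polyadenylation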
HDAC3 inh: inhibitors of human histone deacetylase 3 | recombinant HDAC3, fluorogenic peptide/trypsin coupled, fluorescence | inhibition, % at 8.3 µM | hit rate 0.15% among 320,000 | AID 2718; in the data active = inhibition above about 26%, passing the limit was not always enough
NALP3 yeast inh: inhibitors of NALP3 inflammasome in yeast. Yeast reconstituted NLRP3/ASC/caspase-1, beta-gal luminescence, 24 h. inhibition, % at 10 µM. hit rate 0.39% among 330,000. AID 2825;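 active = inhibition of 50% or more; inactive = inhibition below 50%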;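 also: plate controls were induced DMSO wells for no effect and uninduced yeast grown without galactose for full effect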
JMJD2C inh: human JMJD2C demethylase inhibition | Q9H3R0 | GST-JMJD2C(1-420) H3K9me3 demethylation, DELFIA europium | inhibition, % at 2.35 µM | hit rate 0.069% among 330,000;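 active = more than half of a compound's replicate wells show inhibition beyond 50%, single wells judged on their own value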;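 also: signal counts dimethyl H3K9 product captured on neutravidin plate; 0% = median of DMSO wells and 100% = 0.3 times that DMSO median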
Target sequence (Q9H3R0 1-420 limits assumed): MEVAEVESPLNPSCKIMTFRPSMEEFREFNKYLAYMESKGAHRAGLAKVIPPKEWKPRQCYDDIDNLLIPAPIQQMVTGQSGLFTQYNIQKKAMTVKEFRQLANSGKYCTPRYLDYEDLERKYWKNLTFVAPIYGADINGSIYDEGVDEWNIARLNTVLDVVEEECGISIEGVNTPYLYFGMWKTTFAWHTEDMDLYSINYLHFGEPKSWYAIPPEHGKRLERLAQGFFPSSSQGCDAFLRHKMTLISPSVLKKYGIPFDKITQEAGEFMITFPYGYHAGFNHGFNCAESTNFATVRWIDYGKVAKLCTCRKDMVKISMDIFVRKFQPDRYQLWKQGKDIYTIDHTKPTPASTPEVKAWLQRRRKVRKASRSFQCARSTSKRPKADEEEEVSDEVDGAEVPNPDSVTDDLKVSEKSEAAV
NALP1 yeast inh: NALP1 inhibition; S. cerevisiae NALP1/ASC/caspase-1 growth, X-gal OD620, 72 h; inhibition, % at 10 µM; hit rate 0.61% among 280,000; in the data active = inhibition mostly above about 24%, no sharp cut-off; inactive = mostly below about 32%
NALP3 confirm: confirmation of NALP3 inhibitors in yeast | shares compounds with NALP3 yeast inh | yeast expressing human NALP3, luminescence | inhibition, % at 10 µM | hit rate 81% among 1,300 | AID 435006; in the data active = inhibition above about 48%
Casp1 ASC ctr: active in yeast caspase-1-ASC counter-screen for NALP3 inhibitors; inhibition, % at 10 µM; yeast expressing Caspase-1-ASC, luminescence counter screen; hit rate 66% among 1,000; shares compounds with NALP3 yeast inh
NALP3 yeast rt: yeast NALP3 inhibition, confirmed on retest. shares compounds with NALP3 yeast inh. yeast expressing human NALP3, luminescence read-out. inhibition, % at 10 µM. hit rate 53% among 1,000. AID 488794
The depositor's hits bear a star; ? = inconclusive; . = no result shown; + = active, no number. Rule as the data show it, unless noted: active = inhibition above about 50%; inactive = the rest.

SMILES | Efflux pump inh | PolyA inh | HDAC3 inh | NALP3 yeast inh | JMJD2C inh | NALP1 yeast inh | NALP3 confirm | Casp1 ASC ctr | NALP3 yeast rt
O=C(COc1ccccc1)NCC(=O)N/N=C/c1ccc(Cl)cc1 | 0 | ? | -1 | 17 | -6 | 3 | . | . | .
C=CCN1C(=O)c2ccc(C(=O)OCC(=O)Nc3ccc(S(N)(=O)=O)cc3)cc2C1=O | 0 | -4 | -2 | 16 | 7 | . | . | . | .
O=C1C(Nc2ccccc2)=C(N2CCCCC2)C(=O)c2ccccc21 | 0 | 2 | -2 | 26 | 1 | 4 | . | . | .
c1ccc(-c2nc(Sc3ncnc4c3cnn4-c3ccccc3)n[nH]2)cc1 | 0 | -17 | -5 | 50 | 3 | 4 | 69* | . | .
Nc1cc(S(=O)(=O)N2CCCCC2)ccc1Oc1ccc(Cl)cc1 | 0 | 4 | -3 | -7 | 13 | 3 | . | . | .
CN1CCc2nc3ccc(Cl)cc3c(-c3ccccc3Cl)c2C1 | 0 | 2 | 0 | 57* | 1 | 41 | 57* | 42 | 41
COc1ccc(CCNC(=O)c2ccc3ccccc3n2)cc1 | 0 | -29 | 4 | 52* | 1 | 12 | 67* | 41 | 30
CC(C)c1cccc(C(C)C)c1OCCCCCN1CCOCC1 | 0 | -35 | 4 | 69* | -10 | . | 74* | 78* | 66*
COc1ccc(N2C(=O)CC(N3CCN(c4cccc(Cl)c4)CC3)C2=O)cc1 (centres undefined) | 0 | 8 | 5 | 15 | 5 | 4 | . | . | .
Nc1cc(=O)[nH]c(SCC(=O)NC2CCCCCCC2)n1 | 0 | . | 9 | 8 | 4 | . | . | . | .
COc1cccc(NC(=O)c2cnc(SC)nc2)c1 | 0 | 2 | -1 | 69* | -17 | 11 | 72* | 68* | 58*
COc1ccc(OC)c(NC(=O)NCCc2c[nH]c3ccccc23)c1 | 0 | -6 | -3 | 5 | 2 | 19 | . | . | .
CN(CC(=O)Nc1ccccc1C(F)(F)F)C(=O)c1cc([N+](=O)[O-])ccc1N1CCOCC1 | 0 | 2 | 0 | 21 | 0 | -4 | . | . | .
O=C(Nc1scc(-c2ccccc2)c1C(=O)O)c1ccc(F)cc1 | 0 | 10 | 1 | 61* | 5 | 6 | 74* | 48 | 60*
COc1cc(C(=O)ON=C2C3CC4CC(C3)CC2C4)cc(OC)c1OC | 0 | -75 | 0 | 59* | 8 | 18 | 92* | 40 | 26
CCCCN(CCCC)S(=O)(=O)c1ccc(NC(=O)CN2CCOCC2)cc1 | 0 | 7 | ? | 16 | -15 | 41* | . | . | .
O=C(c1nnsc1S(=O)(=O)c1ccc(Cl)cc1)N1CCOCC1 | . | 20 | . | 57* | 6 | 5 | 52* | 54* | 50*
O=C(c1ccc(F)cc1)n1ccc(-c2cnc(-c3ccccc3)s2)n1 | 0 | -5 | -29 | 73* | 8 | 5 | 57* | 12 | -1
CCN1/C(=C/C=C/c2oc3ccc(-c4ccccc4)cc3[n+]2CC)Oc2ccc(-c3ccccc3)cc21 | + | -8 | 1 | 67* | 8 | 51* | 68* | 22 | 43
NC1=NC[C@H](Cc2ccc(O)cc2)N1CCc1cccc2ccccc12 | 0 | 10 | -1 | -5 | -3 | 13 | . | . | .
O=C(NCc1ccc(F)cc1)c1cccnc1C(=O)O | 0 | 3 | -4 | 15 | 55 | 1 | . | . | .
CN(C)c1ccc(N=Nc2ccc(S(N)(=O)=O)cc2)cc1 | 0 | 4 | -10 | 33 | 11 | 25 | . | . | .
C[C@@]12C(=O)Nc3ccc(Br)cc3C(=O)N1[C@H]1c3ccccc3OC[C@@H]1[C@@H]2c1ccccc1 | 0 | . | 4 | 88* | 39 | . | 89* | 90* | 74*
CSc1ncc(C(=O)Nc2ccccc2)cn1 | 0 | 15 | -1 | 59* | 3 | 11 | 72* | 57* | 55*
CCOC(=O)c1ccccc1N1C(=O)CSC1=S | 0 | -10 | -8 | 54* | -4 | 28 | 48 | 48 | 35
SMILES | Efflux pump inh | PolyA inh | HDAC3 inh | NALP3 yeast inh | JMJD2C inh | NALP1 yeast inh | NALP3 confirm | Casp1 ASC ctr | NALP3 yeast rt
CSc1ccc(-c2cc(=O)c3ccccc3o2)cc1 | 0 | -33 | 2 | 62* | -3 | 35 | 63* | 53* | 62*
C(=N\c1ncnc2sccc12)/NOCc1ccccc1 | 0 | 95* | -6 | 6 | -5 | 32 | . | . | .
CNc1nc(SCc2ccccc2Cl)nc2c1CCCC2 | 0 | -17 | 14 | 98* | 7 | 112* | 99* | 98* | 98*
COC(=O)COc1ccc(-c2ccc(F)cc2)cc1C=O | 0 | 20 | 1 | 56* | 14 | 21 | 55* | 58* | 28
c1ccc2c(c1)CCN(c1nc3cc4c(cc3s1)OCO4)C2 | 0 | 2 | 2 | 56* | -4 | 15 | 52* | 42 | 40
Cc1ccc2nc(N3C(=O)CNC3=S)sc2c1 | 0 | 29 | 6 | 81* | -34 | -7 | 61* | 87* | 83*
CCC(=O)c1coc2ccc(O)cc12 | 0 | 13 | 1 | -7 | -12 | . | . | . | .
O=C(c1ccccc1)c1cccc(C(=O)c2ccccc2)c1 | 0 | . | -6 | 56* | 7 | . | 58* | 54* | 51*
CC(=O)Nc1ccc(O)c(-c2nc3ccccc3s2)c1 | 0 | -2 | -2 | 56* | 3 | 14 | 67* | . | .
Cc1ccc(OCC(=O)Nc2ccc(N(C)C)cc2)cc1 | 0 | -9 | -2 | 33 | 15 | -10 | . | . | .
Cc1ccc2sc(NC(=O)CSc3nc(C)cc(C)c3C#N)nc2c1 | 0 | 5 | -16 | 51* | -1 | 13 | 41 | 11 | 17
COc1ccc(NC(=S)NC(=O)C2CCCCC2)cc1 | 0 | 8 | -2 | 19 | ? | 19 | . | . | .
CCOc1ccccc1C(=O)Nc1ccccc1O | 0 | -2 | 4 | 54* | -1 | 10 | 57* | 56* | 55*
O=C1CN(C(=O)NCC(=O)N[C@@H](C(=O)O)c2ccccc2)c2ccccc2N1 | 0 | -13 | -9 | 12 | -11 | 28 | . | . | .
C/C(=N\NC(=S)NCc1ccccc1)c1ccc(Br)cc1 | 0 | -35 | -10 | 4 | 32 | 2 | . | . | .
CCOC(=O)CN1CCC(c2cc(-c3ccc(Cl)cc3)n[nH]2)CC1 | 0 | -3 | -3 | 5 | -9 | 15 | . | . | .
CC(C)c1nnc(NC(=O)CCC2CCCCC2)s1 | 0 | -6 | -5 | -5 | 7 | 20 | . | . | .
